About 79,000 compounds went through this panel and 15% of them were active in at least one assay; those are over-represented in the sample as a whole. Activity calls are given as the source filed them. No stated cut-off is given here; in the data, active means growth inhibition above about 70%; inactive means the rest.
Key:
[1] = NCI Yeast Anticancer Drug Screen. Data for the rad52 strain (AID 147);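 further: 0% = growth of vehicle-treated control cultures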; settings: S. cerevisiae rad52 mutant growth inhibition, hits give high values
In short: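 Read-out: growth inhibition versus vehicle-treated controls. Cells were a DNA repair-deficient yeast strain treated with compounds.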

[2] = NCI Yeast Anticancer Drug Screen. Data for the wt1 strain (AID 149);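 further: 0% = growth of vehicle-treated wt1 cultures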; settings: S. cerevisiae wt1 strain (SPY 50644) growth inhibition, hits give high values
In short: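 Readout: yeast growth inhibition, normalised to vehicle controls, in the wt1 strain exposed to test compounds.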

[3] = NCI Yeast Anticancer Drug Screen. Data for the rad50EPP+ strain (AID 151);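 further: 0% = growth of vehicle-treated control cultures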; settings: S. cerevisiae rad50 mutant strain, hits give high values
In short: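 Growth inhibition read against vehicle controls in rad50EPP+ yeast, a strain altered in DNA damage repair, after compound exposure.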

[4] = NCI Yeast Anticancer Drug Screen. Data for the mgt1 strain (AID 153); settings: S. cerevisiae mgt1 mutant growth inhibition, hits give high values
In short: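 mgt1 yeast grown with test compound; read-out is growth inhibition versus vehicle-treated cultures.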

[5] = NCI Yeast Anticancer Drug Screen. Data for the rad50 strain (AID 155);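 further: 0% = growth of vehicle-only cultures of the same strain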; settings: S. cerevisiae rad50 strain growth inhibition, hits give high values
In short: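 Compounds were tested on a yeast strain with an engineered DNA damage repair alteration; the reported value is growth inhibition normalised to vehicle treatment.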

[6] = NCI Yeast Anticancer Drug Screen. Data for the mec2-1 strain (AID 157); settings: S. cerevisiae mec2-1 strain, hits give high values
In short: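 Yeast mec2-1 mutant treated with compound. Readout: growth inhibition vs vehicle controls.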

[7] = NCI Yeast Anticancer Drug Screen. Data for the rad14 strain (AID 159);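 further: 0% = growth of vehicle-treated control cultures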; settings: S. cerevisiae rad14 strain growth inhibition, hits give high values
In short: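 Compound-treated yeast with a defined DNA-repair lesion; growth inhibition normalised to vehicle-treated cultures.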

[8] = NCI Yeast Anticancer Drug Screen. Data for the sgs1 mgt1 strain (AID 161);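 further: 0% = growth of cultures given vehicle only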; settings: S. cerevisiae sgs1 mgt1 strain, hits give high values
In short: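 Genetically altered yeast, compound exposure, growth inhibition relative to vehicle.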

[9] = NCI Yeast Anticancer Drug Screen. Data for the CLN2oe strain (AID 163);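 further: 0% = growth of vehicle-only control cultures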; settings: S. cerevisiae CLN2oe strain, hits give high values
In short: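 Read-out: yeast growth inhibition, expressed relative to vehicle-only controls. The strain bears an engineered cell-cycle alteration.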

[10] = NCI Yeast Anticancer Drug Screen. Data for the bub3 strain (AID 167); settings: S. cerevisiae bub3 mutant strain, hits give high values
In short: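 Growth of a checkpoint-deficient yeast mutant is measured after compound exposure. Values represent inhibition relative to vehicle.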

[11] = NCI Yeast Anticancer Drug Screen. Data for the mlh1 strain (AID 171);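 further: 0% = growth of vehicle-treated control cultures of the same strain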; settings: S. cerevisiae mlh1 strain growth inhibition, hits give high values
In short: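 Read-out: growth inhibition versus vehicle controls. Strain: engineered yeast with a defined DNA repair or cell cycle defect, compound-treated.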

[12] = NCI Yeast Anticancer Drug Screen. Data for the sgs1 strain (AID 173);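 further: 0% = growth of vehicle-only control cultures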; settings: S. cerevisiae sgs1 mutant, hits give high values
In short: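 Read-out: yeast growth inhibition relative to vehicle controls, following compound exposure of a strain with a defined DNA repair/cell cycle alteration.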

[13] = NCI Yeast Anticancer Drug Screen. Data for the mlh1 rad18 strain (AID 175); settings: S. cerevisiae mlh1 rad18 strain growth inhibition, hits give high values
In short: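 Yeast w/ defined DNA-repair lesions; compound exposure; growth vs vehicle controls → % inhibition.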

[14] = NCI Yeast Anticancer Drug Screen. Data for the rad18 strain (AID 177); settings: S. cerevisiae rad18 mutant growth inhibition, hits give high values
In short: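 Readout: growth inhibition vs vehicle controls. Cells: genetically altered yeast strain, DNA repair defect.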

[15] = at 5.0 µM (retest, dose inferred, filed as 0.5)
[16] = at 50.0 µM (retest, dose inferred, filed as 5.0)

Measured: growth inhibition

C=C1CC(CCCl)(c2ccccc2)OC1=O (stereo not given)
active: [1]; at 33.0 µM 88% | [1]; at 100.0 µM 99% | [2]; at 33.0 µM 84% | [2]; at 100.0 µM 98% | [3]; at 100.0 µM 92% | [4]; at 11.0 µM 78% | [4]; at 33.0 µM 98% | [4]; at 100.0 µM 99% | [5]; at 33.0 µM 91% | [5]; [16] 94% | [5]; at 50.0 µM 92.5% | [5]; at 100.0 µM 98% | [6]; at 33.0 µM 93% | [6]; [16] 98% | [6]; at 50.0 µM 93.5% | [6]; at 100.0 µM 99% | [7]; at 33.0 µM 95% | [7]; at 100.0 µM 99% | [8]; [16] 96% | [8]; at 50.0 µM 93.5% | [9]; at 33.0 µM 85% | [9]; at 100.0 µM 98% | [10]; at 11.0 µM 76% | [10]; at 33.0 µM 96% | [10]; [16] 98% | [10]; at 50.0 µM 92.4% | [10]; at 100.0 µM 99% | [11]; at 11.0 µM 82% | [11]; at 33.0 µM 97% | [11]; at 100.0 µM 99% | [12]; at 33.0 µM 96% | [12]; at 100.0 µM 99% | [13]; [16] 98% | [13]; at 50.0 µM 91.2% | [14]; at 33.0 µM 94% | [14]; at 100.0 µM 99%
inactive: [1]; at 1.2 µM -37% | [1]; at 3.7 µM -25% | [1]; at 11.0 µM 17% | [2]; at 1.2 µM -13% | [2]; at 3.7 µM -16% | [2]; at 11.0 µM 25% | [3]; at 1.2 µM 0% | [3]; at 3.7 µM 2% | [3]; at 11.0 µM 19% | [3]; at 33.0 µM 48% | [4]; at 1.2 µM -25% | [4]; at 3.7 µM -3% | [5]; at 1.2 µM 0% | [5]; at 3.7 µM 13% | [5]; [15] 4% | [5]; at 11.0 µM 33% | [6]; at 1.2 µM -4% | [6]; at 3.7 µM 16% | [6]; [15] 13% | [6]; at 11.0 µM 65% | [7]; at 1.2 µM -2% | [7]; at 3.7 µM 25% | [7]; at 11.0 µM 60% | [8]; [15] -8% | [9]; at 1.2 µM 4% | [9]; at 3.7 µM 7% | [9]; at 11.0 µM 24% | [10]; at 1.2 µM -6% | [10]; at 3.7 µM 37% | [10]; [15] 37% | [11]; at 1.2 µM 21% | [11]; at 3.7 µM 35% | [12]; at 1.2 µM 4% | [12]; at 3.7 µM 2% | [12]; at 11.0 µM 59% | [13]; [15] 22% | [14]; at 1.2 µM 0% | [14]; at 3.7 µM 13% | [14]; at 11.0 µM 61%

Source: PubChem BioAssay (NCI)
